Assay results reported in PubChem BioAssay (Tox21).
Where “and” joins values, the source holds several entries; their conditions need not be identical. Equal entries are not always repeated. Records with an inconclusive call do not appear. Unmarked numbers belong to inactive results. Calls of active or inactive are those of the source. Calls follow the shape of the dose curve; as a rule, active = well fitted cell-killing curve with a large enough effect in the repeat runs; inconclusive = weak or mixed curves, or effect the other way; inactive = no such curve, though single readings can be large or run the other way.

Assay: qHTS assay to identify small molecule antagonists of the peroxisome proliferator-activated receptor gamma (PPARg) signaling pathway - cell viability counter screen (AID 743194); also: nearly all actives have a fitted effect of over 55% in size
Details: PPARg-bla HEK293H viability, CellTiter-Glo luminescence, 17 h, co-treated with 50 nM rosiglitazone; series mostly up to 62.6 µM; activity change, negative = cytotoxicity: at the top concentration
Text: U.S. Tox21 Program National Center for Advancing Translational Sciences [NCATS] NIH Chemical Genomics Center [NCGC] U.S. Environmental Protection Agency [EPA] National Institutes of Environmental Health Sciences [NIEHS] National Toxicology Program [NTP] U.S. Food and Drug Administration [FDA] Tox21 Assay Overview: The peroxisome proliferator-activated receptors (PPARs) are lipid-activated transcription factors of the nuclear receptor superfamily with three distinct subtypes namely PPAR alpha, PPAR delta (also called PPAR beta) and PPAR gamma (PPARg). All these subtypes heterodimerize with Retinoid X receptor (RXR) and these heterodimers regulate transcription of various genes. PPAR-gamma receptor (glitazone receptor) is involved in the regulation of glucose and lipid metabolism. To identify the compounds that activate PPAR-gamma signaling, GeneBLAzer PPAR gamma UAS-bla HEK293H cell line (Invitrogen, Carlsbad, CA, USA) containing a beta-lactamase reporter gene under the control of an Upstream Activator Sequence (UAS) was used to screen the Tox21 compound library. The cytotoxicity of the Tox21 compound library against the PPARg-bla cell line was tested in parallel by measuring the cell viability using CellTiter-Glo assay in the same wells.
Tox21 Assay Protocol Summary: PPARg-bla cells were dispensed at 3000 cells/5uL/well in 1536-well black wall/clear bottom plates using a Multidrop Combi (Thermo Fisher Scientific, Waltham, MA) dispenser. After the assay plates were incubated at 37 C and 5% CO2 for 5 h, 23 nL of compounds dissolved in DMSO, positive controls or DMSO only was transferred to the assay plate by a Pintool station (Kalypsys, San Diego, CA), followed by addition of 1ul Rosiglitazone (50 nM, final concentration in the wells). The assay plates were incubated at 37 C for 17 h, and then 1 uL of LiveBLAzerTM B/G FRET substrate was added using a Bioraptr Flying Reagent Dispenser (FRD) workstation (Beckman Coulter, Indianapolis, IN, USA). The assay plates were incubated at room temperature for 1 h and fluorescence intensity was measured by an Envision plate reader (PerkinElmer, Shelton, CT). For cell viability readout that measures cytotoxicity, 4 ul/well of CellTiter-Glo reagent was added into the assay plates using a Flying Reagent Dispenser. After 30 min incubation at room temperature, the luminescence intensity in the plates was measured using a ViewLux plate reader (PerkinElmer).
% is scaled to controls: 0 for no effect and ±100 for the full control effect; potency is read from the fitted curve at half-maximal effect.

SMILES | activity change, negative = cytotoxicity | Potency
CC1(C)CC(O)CC(C)(C)N1 | -4.48% [at 81.1 µM] | –
Cc1ccc(O)c(O)c1 | -37.1% | –
CC(C)=CCC1=C(O)c2ccccc2C(=O)C1=O | 2.21% | –
COC(C)=O | -0.0158% [at 81.1 µM] | –
CC(C(=O)O)c1ccc2c(c1)[nH]c1ccc(Cl)cc12 (stereo not given) | -9.87% | –
O=C(O)O | 0.913% [at 5.95 µM] | –
C=C(CC)C(=O)c1ccc(OCC(=O)O)c(Cl)c1Cl | – | inactive
C/C=C/C=C/COC(=O)C(C)C | 4.5% | –
Oc1c(I)cc(Cl)c2cccnc12 | – | 4.36 µM (active) and 5.96 µM (active)
O=C(O)[C@H](O)[C@@H](O)[C@H](O[C@@H]1O[C@H](CO)[C@H](O)[C@H](O)[C@H]1O)[C@H](O)CO | 8.04% | –
Cc1nc(-c2ccc(Cl)cc2)oc1COC(C)(C)C(=O)O | -4.28% | –
C#CC1(O)CC[C@H]2[C@@H]3CCC4=CCCC[C@@H]4[C@H]3CC[C@@]21C (stereo not given in full) | – | 18.8 µM (active)
[Cu+] | -15.9% | –
Cc1c(C)c2c(c(C)c1OC(=O)c1cccnc1)CC[C@@](C)(CCC[C@H](C)CCC[C@H](C)CCCC(C)C)O2 | -17.6% | –
O=C(O)CN(CCN(CC(=O)O)CC(=O)O)CC(=O)O | 4.6% [at 2.7 µM] | –
O=C(O)c1ccc2cc(C(=O)O)ccc2c1 | -16.6% [at 81.1 µM] | –
COCCOc1cc2cc(C(=O)NC3CCN(C(C)C)CC3)n(CC(=O)Nc3ccc(Cl)cn3)c2cn1 | -3.76% | –
COc1cc(/C=C/c2ccccc2)oc(=O)c1 | -10.2% [at 81.1 µM] | –
O=c1oc2cc(O)ccc2c2oc3cc(O)ccc3c12 | 3.55% | –
CCCC[P+](C)(CCCC)CCCC | -22.9% [at 81.1 µM] | –

SMILES | activity change, negative = cytotoxicity | Potency
Cc1cc(C(C#N)c2ccc(Cl)cc2)c(Cl)cc1NC(=O)c1cc(I)cc(I)c1O (stereo not given) | – | 3.76 µM (active)
CCN(CCN)c1cccc(C)c1 | 6.25% | –
CN1CCN(Cc2cc(-c3ccc4[nH]c(=O)oc4c3)co2)[C@@H](c2ccc(F)cc2)C1 | -8.65% | –
CCc1cccc(CC)c1NC(=O)CN(CC(=O)O)CC(=O)O | 5.83% | –
CN(C)C(=O)COC(=O)Cc1ccc(OC(=O)c2ccc(N=C(N)N)cc2)cc1 | 20.4% | –
CCCCNS(=O)(=O)c1ccc(C)cc1 | 0.334% | –
CC(=O)Oc1cc2c(s1)CCN(C(C(=O)C1CC1)c1ccccc1F)C2 (stereo not given) | -8.27% | –
c1ccc(SSc2ccccc2)cc1 | 6.65% [at 81.1 µM] | –
C=CC(C)(CCC=C(C)C)OC=O (stereo not given) | 2.81% | –
CCCCCCCCCCCCCCCC[N+](C)(C)CC | – | 17.4 µM (active) and 26.6 µM (active)
O=C(/C=C/c1ccccc1)OC/C=C/c1ccccc1 | -11.2% | –
CC[N+](CC)(CC)CCOC(=O)C(C1CCCC1)C1CCCC1 | 3.33% | –
Fc1ccc(C(c2ccc(F)cc2)N2CCNCC2)cc1 | – | 26.6 µM (active)
Nc1ccc(NCCO)c([N+](=O)[O-])c1 | 16.4% | –
O=C1C(c2[nH]c3ccc(S(=O)(=O)O)cc3c2O)=Nc2ccc(S(=O)(=O)O)cc21 | 1.32% | –
CCCC(=O)OCOC(=O)C1=C(C)NC(C)=C(C(=O)OC)C1c1cccc(Cl)c1Cl (stereo not given) | -0.269% | –
O=c1[nH]c2ccccc2n1CCCN1CCN(C(c2ccccc2)c2ccccc2)CC1 | -23.7% | –
CCN1C(=O)c2ccccc2C1Nc1ccc(OCCN2CCCCC2)cc1 (stereo not given) | 7.44% | –
OC/C=C/CO | 10.7% | –
Clc1sc(Cl)c(Cl)c1Cl | -23.4% | –
